# In the library only some 2.8% were active in any assay of this set; here they are far more common.
# Shn3 inh set2 – inhibitors of Schnurri-3 3'UTR reporter in osteoblasts; Clone20 osteoblast Shn3 3'UTR firefly luciferase, 24 h; inhibition, % at 12.5 µM; 360,000 compounds, 0.52% hits; AID 588674;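 active means mean inhibition of at least 75% with every replicate also reaching 75%; inconclusive means mean inhibition at least 75% but some replicate below; inactive means mean inhibition below 75%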;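 further: 0% = median of neutral control wells and 100% = pilot-screen positive control compound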
# N-glyco inh – blocks N-linked glycosylation in D54 reporter cells; reporter increase, % at 12.5 µM; D54 ERlucT glycosylation luciferase reporter, 24 h; percent of 100 nM tunicamycin response; 360,000 compounds, 0.23% hits;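 active means mean luciferase reporter signal, scaled so untreated is 0 and the glycosylation-blocking control 100, at or above a set limit in every replicate; inconclusive means mean reaches the limit but not every replicate does; inactive means mean below the limit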;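 further: luciferase carries N-glycosylation sites so blocking glycosylation raises the light; 0% = median of neutral control wells and 100% = median of 100 nM tunicamycin wells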
# NSD2 HMT inh – NSD2 (human) methyltransferase inhibition; NSD2 peptide methylation, AlphaScreen, 120 min; 310,000 compounds, 0.54% hits; O96028; AID 743445; inhibition, % at 12.5 µM; in the data active means inhibition above about 50%
# PAX8 inh HTS – lowers PAX8-driven luciferase in RMG-I cells. AID 652154. inhibition, % at 12.6 µM. 360,000 compounds, 1.2% hits. RMG-I TPO-luciferase reporter, SteadyGlo, 24 h;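 active means mean replicate inhibition at least 60% with every replicate also reaching 60%; inconclusive means only one of the two criteria is met; inactive means mean below 60% and not all replicates reaching 60%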;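 further: luciferase light reporting Pax8 driven TPO promoter activity; plate controls were median of neutral control wells for no effect and mitoxantrone controls for full effect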
# HIV Env fusion – HIV envelope-mediated fusion inhibition | HeLa-JRFL Env/CEM21 cell fusion, luciferase | inhibition, % at 12.3 µM | 360,000 compounds, 1.1% hits | AID 651610;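 active means mean replicate inhibition score of at least 50 and every replicate individually at or above 50; inconclusive means only one of the two criteria met; inactive means mean below 50 and not all replicates reaching 50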;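 further: 0% = plate neutral controls and 100% = maraviroc near 300 nM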
# EBV LMP1 NFkB – inhibitors of Epstein-Barr LMP1-induced NF-kappaB reporter | 350,000 compounds, 0.69% hits | inhibition, % at 12.5 µM | LMP1-induced NF-kappaB luciferase reporter cells, luminescence; in the data active means inhibition above about 41%; inconclusive means no clear call, values can overlap the other calls;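 further: 0% = neutral control wells and 100% = reference inhibitor control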
# The depositor's hits bear a star; ? = inconclusive; nt = not tested or not shown; ! = a repeat was not active; [ ] = another dose, or the depositor's remark.
SMILES,Shn3 inh set2,N-glyco inh,NSD2 HMT inh,PAX8 inh HTS,HIV Env fusion,EBV LMP1 NFkB
COC(=O)[C@H](C(C)C)N(Cc1ccccc1)S(=O)(=O)CCN1CCCC1,-6,-3,nt,-7,-44,3
C[C@H]1CN([C@@H](C)CO)C(=O)c2cc(C#Cc3ccncc3)cnc2O[C@H]1CN(C)C(=O)CN(C)C,nt,nt,nt,26,nt,nt
C[C@@H]1CN([C@H](C)CO)C(=O)Cc2cc(NC(=O)NC3CCCCC3)ccc2O[C@H]1CN(C)S(=O)(=O)c1cn(C)cn1,nt,nt,nt,-29,-2[16.7 µM],nt
CC(C)(C)OC(=O)N1CCc2onc(-c3ccc(Br)cc3)c2C1=O,-29,1,nt,-45,72*,0
O=S(Cc1ccc(Br)cc1)Cc1nnc(SCc2ccc(Cl)cc2)n1-c1ccccc1 (stereo not given),54,-7,nt,nt,65*,13
CC(C)CC#Cc1ccc2c(c1)O[C@@H](CN(C)C(=O)C1CCCCC1)[C@H](C)CN([C@@H](C)CO)S2(=O)=O,nt,nt,nt,nt,57*[16.7 µM],nt
CCC(NC(=O)Nc1nnc(C(F)(F)F)s1)(C(F)(F)F)C(F)(F)F,83,-11,1,nt,nt,46*
Cc1ccc(NC(=O)c2cc(S(=O)(=O)NCCC3=CCCCC3)ccc2F)cc1,75,-6,-5,64*,nt,-10
O=C(C[C@H]1C[C@H]2c3cc(NC(=O)NC4CCCCC4)ccc3O[C@H]2[C@H](CO)O1)NCC(F)(F)F,nt,nt,nt,-9,0[16.7 µM],nt
O=S(=O)(Nc1cccc(-c2cn3cccnc3n2)c1)c1ccc(-c2ccccc2)cc1,-4,0,28,nt,nt,0
c1ccc(-c2noc(-c3ccno3)n2)nc1,-8,1,-7,-45,-1,4
CCN1C(=O)[C@H]2[C@@H](c3ccc(C(F)(F)F)cc3)N[C@]3(CCCN(Cc4ccccc4)C3=O)[C@H]2C1=O,24,0,nt,2,78*,3
CC(C)(C)c1ccc(C(=O)N2CCCCCC2=O)cc1,nt,-2,-3,37,91*,39
CCCNC(=O)N1C[C@H](C)[C@H](OC)CN(C)C(=O)c2ccc(NC(C)=O)cc2OC[C@@H]1C,nt,nt,nt,-6,-6[16.7 µM],nt
COc1ccc(C2C(O)C(c3c[nH]c4ccccc34)=NN2C(=O)CCl)cc1 (stereo not given),96*,-19,nt,117*,-72,-19
COc1ccc(C2NN=C(c3c[nH]c4ccccc34)C2O)cc1 (stereo not given),-15,1,-1,18,-3,-3
CCCCCC[n+]1ccccc1/C=C/c1ccc(N(C)C)cc1,76,?,nt,98*,42,nt
CN(C)C(=O)C[C@@H]1C[C@@H]2c3cc(NC(=O)NC4CCCCC4)ccc3O[C@@H]2[C@@H](CO)O1,nt,nt,nt,-14,23[16.7 µM],nt
Cc1ccc(C(=O)OCC(=O)N2c3ccccc3NC(=O)C2(C)C)cc1S(=O)(=O)N1CCCCC1,10,-7,7,22,59*,5
CCOc1ccc(N=Nc2ccc(O)c3ncccc23)cc1,90*,-1,0,35,1,6
O=C(C[C@@H]1C[C@@H]2c3cc(NS(=O)(=O)c4ccccc4)ccc3O[C@@H]2[C@H](CO)O1)N1CCCCC1,nt,nt,nt,-6,-24[16.7 µM],nt
O=C(NCC[C@H]1CC[C@@H](NS(=O)(=O)Cc2ccccc2)[C@H](CO)O1)C1CCCC1,nt,nt,nt,-8,-12[16.7 µM],nt
COc1ccc(C)cc1Nc1n[n+](-c2ccccc2)c(-c2c(OC)ccc3ccccc23)s1,74,1,nt,84*,46,44*
Cc1nn(-c2ccccc2)c(Cl)c1/C=N/Nc1nc2ccccc2[nH]1,33,66*,0,-72,-274,-38
CC(C)NC(=O)N[C@H]1CC[C@H](CCn2cc(-c3ccc(F)cc3)nn2)O[C@@H]1CO,nt,nt,nt,16,18[16.7 µM],nt
SMILES,Shn3 inh set2,N-glyco inh,NSD2 HMT inh,PAX8 inh HTS,HIV Env fusion,EBV LMP1 NFkB
CC(=O)Oc1ccccc1Cn1c(C)c(C(=O)NCc2cccc(Cl)c2)sc1=O,-11,-4,nt,21,59*,nt
C=C1CCN([C@@H](Cc2ccccc2)C(=O)Nc2ccc(OC)cc2)S(=O)(=O)c2ccccc21,-3,0,nt,9,105*,-4
Cc1cc(N2CCN(C(c3ccccc3)c3ccccc3)CC2)n2ncnc2n1,19,1,4,13,-32,-14
COc1ccc(-n2c(-c3ccccc3)nnc2-c2ccc(Cl)cc2)cc1,-2,1,0,3,-35,-5
N/C(=N\OC(=O)c1ccc([N+](=O)[O-])cc1Cl)c1ccccn1,17,-20,-1,68*,-162,56*
N/C(=N\OC(=O)c1ccc2ccccc2c1)c1ccncc1,-15,-11,10,-112,-98,-10
C[C@H]1CN([C@@H](C)CO)C(=O)c2cc(NS(=O)(=O)c3ccccc3)ccc2O[C@@H]1CN(C)Cc1ccc(C(=O)O)cc1,nt,nt,nt,nt,5[16.7 µM],nt
C/C(N)=C(/C#N)C(=O)CSc1nc(C2CCCCC2)n(-c2ccccc2)n1,-27,-2,-6,7,67*!,-7
Cc1ccc(S(=O)(=O)N2CCCCC2)cc1NC(=O)c1cncc(Br)c1,23,-6,-1,22,12,12
C[C@H]1CN([C@@H](C)CO)C(=O)c2c(c3ccccc3n2C)-c2ccccc2CO[C@H]1CN(C)S(=O)(=O)c1ccc(C(F)(F)F)cc1,nt,nt,nt,85*,nt,nt
N#C[C@@H]1[C@H](c2ccccc2C2=CCCCC2)[C@@H](CO)N1C(=O)c1ccccn1,nt,nt,nt,-2,nt,nt
C[C@H](CO)N1C[C@H](C)[C@H](CN(C)Cc2ccc(C(F)(F)F)cc2)OCCCC[C@H](C)Oc2ccc(NC(=O)Nc3ccccc3)cc2C1=O,nt,nt,nt,85*,73*[16.7 µM],nt
O=C(c1cc(Br)c(Br)s1)N1CCOCC1,1,0,-1,-13,63*,0
O=C(NNC(=O)C1CC1c1ccccc1)Nc1cccc(Cl)c1 (stereo not given),-14,1,0,nt,56*,7
CCCC#Cc1cnc2c(c1)C(=O)N([C@H](C)CO)C[C@H](C)[C@@H](CN(C)C(=O)Cc1ccncc1)O2,nt,nt,nt,nt,-16[16.7 µM],nt
CCOC(=O)C1CCN(S(=O)(=O)Cc2ccccc2)C1=O (stereo not given),-3,3,-5,nt,nt,43*
C#CC[N+](C)(C)CCCCCCCCCCCC,77,144*,-1,87*,26,18
O=C(Cc1ccccc1)N1CC[C@H]2[C@H](CO)Nc3ccc(-c4cccc(F)c4)cc3[C@H]21,nt,nt,nt,23,nt,nt
Cn1c(=NC(=O)CS(=O)(=O)c2ccccc2)sc2ccccc21,-45,-1,0,-107,-21,-16
N#C/C(=C\c1ccc([N+](=O)[O-])cc1)c1ccccn1,-2,14,-1,-92,-77,-21
Cc1noc(C)c1NC(=O)N(C)C[C@H]1OCCCC[C@@H](C)Oc2ccc(NC(=O)c3ccccc3)cc2C(=O)N([C@H](C)CO)C[C@H]1C,nt,nt,nt,2,5[16.7 µM],nt
C[C@@H]1CN([C@H](C)CO)C(=O)c2cc(NC(=O)c3ccncc3)ccc2O[C@H]1CN(C)Cc1ccc(C(=O)O)cc1,nt,nt,nt,12,nt,nt
